This is an account of results in PubChem BioAssay (NCATS).

Each structure is given as a SMILES string. Results filed as inconclusive are left out. Unmarked numbers belong to inactive results. Active and inactive are the calls of the source. The call rests on the fitted dose curve; in most records, active means well fitted cell-killing curve with a large enough effect; inconclusive means small, poorly fitted or top-dose-only effect, or effect the other way; inactive means no such curve, though single readings can be large or run the other way.

Assay [1] is described as follows: Viability qHTS for spleen associated tyrosine kinase inhibitor (SYKi) naive MV4-11 cells (AID 1963823). Further: nearly all actives have a fitted effect of over 40% in size. Summed up:
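SYK inhibitor-naive MV4-11 cells, 500 per well, exposed to compounds for 72 hr at 37 C, 5% CO2. Viability read as CellTiter-Glo luminescence after 10 min at room temperature.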
(qHTS replaces the single test concentration by a dilution series.)

Assay [2] in a line: Viability qHTS for spleen associated tyrosine kinase inhibitor (SYKi) drug resistant MV4-11 cells (AID 1963824). Further: nearly all actives have a fitted effect of over 35% in size. The procedure, abridged: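 CellTiter-Glo luminescence, read 10 min after reagent addition, reports viability after a 72 hr compound exposure. Cells are an MV4-11 line made resistant to SYK inhibition, seeded at 500 per well onto compound-containing plates.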
Potency means the concentration at half of the fitted maximal effect.

Regarding `CCC(C)/C=C(C)/C=C/C1=CC2=C(Cl)C(=O)C(C)(OC(C)=O)C(=O)C2=CN1C1CCCCN(C(CCC(N)=O)C(=O)O)C1=O` (stereo not given), the Potency result in assay [1] and in assay [2] was “inactive” throughout.

As for `CCCN(CCC)C(=O)C1=Cc2ccc(-c3ccc(C(=O)N4CCCC4)cc3)cc2N=C(N)C1`, the Potency in assay [1] is 8.33 µM (active); in assay [2], 4.17 µM (active).

Regarding `COC(=O)C1=CO[C@@H](O[C@@H]2O[C@H](CO)[C@@H](O)[C@H](O)[C@H]2O)[C@@H]2C(C)CC(=O)[C@]12O` (stereo not given in full), the Potency result in assay [1] and in assay [2] was “inactive” throughout.

As to `CC1(C)CC[C@]2(C(=O)OC3OC(CO)C(O)C(O)C3O)CC[C@]3(C)C(=CCC4[C@@]5(C)C[C@@H](O)[C@H](OC6OC(C(=O)O)C(O)C(O)C6O)C(C)(C)C5CC[C@]43C)[C@@H]2C1` (stereo not given in full), in assay [1], the viability (% of control) is 76.2% [at 9.25 µM]. Further, the viability, % of control in assay [2] is 95.5% [at 9.25 µM].

Consider `COc1cc(C[C@H]2COC(=O)[C@@H]2Cc2ccc(O)c(OC)c2)ccc1O`, for which the Potency result in assay [1] and in assay [2] was “inactive” throughout.

`Nc1c(-c2ccccc2)nc(Cl)c2c(O)n[nH]c(=O)c12`: the Potency result in assay [1] and in assay [2] was “inactive” each time.

For the compound `Cc1ccc2c(c1)C=Cc1cc(C)ccc1C2c1cn(Cc2ccc(C(=O)Nc3nn[nH]n3)o2)c(=O)[nH]c1=S`, the Potency entry in assay [1] and in assay [2] was “inactive” each time.

On to `O=C(O[C@H]1[C@@H]2C[C@@H]3OC[C@@](O)([C@H]2[C@H](O[C@@H]2O[C@H](CO)[C@@H](O)[C@H](O)[C@H]2O)O3)[C@@H]1O)c1ccccc1`, for which the Potency entry in assay [1] and in assay [2] was “inactive” each time.

For the compound `COc1cc2ncc(-c3ccccc3)nc2cc1OC`, the values for the Potency in assay [1] and in assay [2] were 3.66 µM (active) and 4.61 µM (active), respectively.

For `CC(C)CC(=O)O[C@@H]1OC=C(CO[C@@H]2O[C@H](CO[C@@H]3O[C@H](CO)[C@@H](O)[C@H](O)[C@H]3O)[C@@H](O)[C@H](O)[C@H]2O)[C@H]2C[C@H](O)[C@@H](CO)[C@@H]12`, the Potency entry in assay [1] and in assay [2] was “inactive” in each case.

`Cc1cc(N(C)C)ccc1-c1nc2ccc(-c3nc4ccc(N5CCN(C)CC5)cc4[nH]3)cc2[nH]1`: the Potency was 0.411 µM (active) in assay [1] and 0.184 µM (active) in assay [2].

For `CC(=O)Oc1ccc(C2(c3ccc(OC(C)=O)cc3)Oc3ccccc3NC2=O)cc1`, the Potency in assay [1] is 5.8 µM (active); in assay [2], 2.99 µM (active).

Consider `CC(=O)OCC1OC(O[C@H]2CC[C@]34C[C@]35CC(O)[C@]3(C)[C@@H]([C@H](C)CC/C=C(\C)C(=O)O)C(O)C[C@@]3(C)C5CC[C@H]4C2(C)C)C(O)C(O)C1OC1OCC(O)C(O)C1O` (stereo not given in full), for which the viability (% of control) in assay [1] was 62.3% [at 9.25 µM]. The viability, % of control in assay [2] is 79.7% [at 9.25 µM].

Take `CCC(C)C(=O)OC[C@H]1O[C@H](O[C@H]2O[C@H](CO)[C@@H](O)[C@H](O)[C@H]2O)[C@H](O)[C@@H](O)[C@@H]1O` (stereo not given in full): the Potency entry in assay [1] and in assay [2] was “inactive” throughout.

As for `COc1cc2c(cc1OC)-c1[nH]nc(Nc3cccc(F)c3)c1C2`, the Potency was 0.082 µM (active) in assay [1] and 0.0731 µM (active) in assay [2].

Turning to `COc1cc(C(CO)C(OC2OC(CO)C(O)C(O)C2O)c2ccc(O)c(OC)c2)ccc1O` (stereo not given), the Potency result in assay [1] and in assay [2] was “inactive” in each case.

With `CC(=O)N[C@H]1[C@H](O[C@H]2CC[C@@]3(C)C(CC[C@]4(C)C3CC=C3[C@@H]5CC(C)(C)CC[C@]5(C(=O)OC5OCC(O)C(O)C5O)CC[C@]34C)C2(C)C)O[C@H](COC2OC(C)C(O)C(OC3OC(C)C(O)C(O)C3O)C2O)[C@@H](O)[C@@H]1O` (stereo not given in full), in assay [1], the viability (% of control) was 83.4% [at 9.25 µM]. Further, the viability, % of control in assay [2] was 87% [at 9.25 µM].

Consider `COc1ccc(/C=C/C(=O)O[C@@H]2[C@@H](O[C@@H]3O[C@H](CO)[C@@H](O)[C@H](O)[C@H]3O)[C@@H](O)[C@H](O[C@H]3C4C=CO[C@@H](O[C@@H]5O[C@H](CO)[C@@H](O)[C@H](O)[C@H]5O)C4[C@@]4(CO)O[C@@H]34)O[C@H]2C)cc1` (stereo not given in full), for which, in assay [1], the viability (% of control) was 75.2% [at 9.25 µM]. Moreover, in assay [2], the viability, % of control is 104% [at 9.25 µM].

With `Nc1nc2c(nc(Br)n2[C@@H]2O[C@@H]3COP(=O)(O)O[C@H]3[C@H]2O)c(=O)[nH]1`, the Potency result in assay [1] and in assay [2] was “inactive” in each case.

As to `C=C1C(=O)O[C@@H]2C[C@@]3(C)CCCC(=C)[C@]3(O)C[C@H]12`, the values for the Potency in assay [1] and in assay [2] were 5.8 µM (active) and 2.59 µM (active), respectively.

In the case of `CN[C@H]1CCN(C(=O)c2ccc(Nc3ncc(F)c(-c4cnc(C)n4C(C)C)n3)cc2)C1`, the Potency was 0.058 µM (active) in assay [1] and 0.0517 µM (active) in assay [2].

With `CSC(=O)OCC1=C[C@@H]2OC(=O)C3=CO[C@@H](O[C@@H]4O[C@H](CO)[C@@H](O)[C@H](O)[C@H]4O)[C@H]1[C@@H]32`, the Potency entry in assay [1] and in assay [2] was “inactive” throughout.

With `C[C@@H]1CC[C@H]2C(C)(C)[C@H](O)[C@H](O)C[C@]2(C)[C@@]12Cc1c(O)cc3c(c1O2)CNC3=O`, the Potency entry in assay [1] and in assay [2] was “inactive” in each case.

As to `CCc1c(CC(N)=O)c2cc(OCCCP(=O)(O)O)ccc2n1Cc1ccccc1`, the Potency result in assay [1] and in assay [2] was “inactive” each time.

As for `COc1ccc2c(c1)CN(C(=O)CCN1CCC(Cc3ccccc3)CC1)CCS2`, the Potency in assay [1] and in assay [2] was 8.93 µM (active) each time.
